Holding throughout (experiment): DAPPL (digital affinity profiling via proximity ligation, sequencing); 10 mM Tris-HCl pH 7.5, 50 mM NaCl, 1 mM DTT, 4% glycerol, room temperature, 30 min; GST-TFs on glutathione beads, 16-mer random dsDNA library, 0.1% formaldehyde crosslink after washing; high values mean tight binding
One test has as its target T1, FLI1 (Homo sapiens, UniProt Q01543 1-452).
T1 sequence: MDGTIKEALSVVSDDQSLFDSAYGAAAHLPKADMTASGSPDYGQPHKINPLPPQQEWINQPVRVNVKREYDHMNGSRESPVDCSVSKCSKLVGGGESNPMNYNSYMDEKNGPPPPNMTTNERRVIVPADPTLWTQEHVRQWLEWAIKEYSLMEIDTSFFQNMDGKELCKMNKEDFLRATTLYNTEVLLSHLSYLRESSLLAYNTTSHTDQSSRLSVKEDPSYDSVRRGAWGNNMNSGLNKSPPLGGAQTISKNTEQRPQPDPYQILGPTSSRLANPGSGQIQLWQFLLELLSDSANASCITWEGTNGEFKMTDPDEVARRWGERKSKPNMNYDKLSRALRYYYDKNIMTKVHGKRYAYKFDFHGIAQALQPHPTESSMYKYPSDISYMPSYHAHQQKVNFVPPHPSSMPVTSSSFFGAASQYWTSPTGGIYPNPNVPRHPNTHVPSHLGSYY
The note with it: protein: recombinant; tags: N-terminal GST; dsDNA, one strand shown. In a few lines:
(§1)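 Sequencing on an Illumina NextSeq500 followed washing, crosslinking with 0.1% formaldehyde, proximity ligation (BsaI/T4 ligase, 1 h, 37 °C) and PCR amplification of pools that had been incubated for 30 min at room temperature with 200 nmole of a random double-stranded 16-mer DNA library in Tris/NaCl/DTT/glycerol buffer. Each pool held DNA-barcoded human transcription factors, expressed in yeast as GST fusions and captured on glutathione beads, plus a tag-only sample. Binding signal is a hexamer's read frequency for a factor divided by its frequency in the tag-only sample.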

Another test addresses T2, ELK1 (Homo sapiens, UniProt P19419 1-428).
T2 sequence: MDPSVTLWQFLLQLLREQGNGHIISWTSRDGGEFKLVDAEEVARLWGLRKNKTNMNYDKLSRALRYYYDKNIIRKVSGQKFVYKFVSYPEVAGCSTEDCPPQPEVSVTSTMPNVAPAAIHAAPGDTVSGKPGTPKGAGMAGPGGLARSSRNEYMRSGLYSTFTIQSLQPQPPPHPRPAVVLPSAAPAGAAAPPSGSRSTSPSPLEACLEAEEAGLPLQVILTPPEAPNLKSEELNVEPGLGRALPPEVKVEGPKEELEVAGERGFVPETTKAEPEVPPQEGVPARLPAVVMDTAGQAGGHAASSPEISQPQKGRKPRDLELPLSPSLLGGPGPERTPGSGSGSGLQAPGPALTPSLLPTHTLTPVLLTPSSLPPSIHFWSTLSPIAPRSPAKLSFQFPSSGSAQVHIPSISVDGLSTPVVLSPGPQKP
As to conditions: protein: recombinant; tags: N-terminal GST; dsDNA, one strand shown. Put shortly:
as §1

The target of another test is T3, GABPA (Homo sapiens, UniProt Q06546 1-454).
T3 sequence: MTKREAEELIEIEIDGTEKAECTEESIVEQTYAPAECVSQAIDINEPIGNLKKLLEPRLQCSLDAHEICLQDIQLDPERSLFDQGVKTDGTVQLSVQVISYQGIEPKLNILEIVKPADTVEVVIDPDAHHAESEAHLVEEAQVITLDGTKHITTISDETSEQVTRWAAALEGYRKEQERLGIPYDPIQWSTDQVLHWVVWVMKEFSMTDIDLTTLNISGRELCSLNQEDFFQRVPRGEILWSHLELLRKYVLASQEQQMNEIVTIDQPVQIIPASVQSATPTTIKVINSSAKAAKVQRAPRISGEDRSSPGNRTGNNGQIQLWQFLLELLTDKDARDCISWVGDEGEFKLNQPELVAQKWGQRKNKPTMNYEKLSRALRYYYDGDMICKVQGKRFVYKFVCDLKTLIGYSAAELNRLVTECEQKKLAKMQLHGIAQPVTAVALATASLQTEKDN
The note with it: protein: recombinant; tags: N-terminal GST; dsDNA, one strand shown. In a few lines:
as §1

Another test has as its target T4, ERG (Homo sapiens, UniProt P11308 1-479).
T4 sequence: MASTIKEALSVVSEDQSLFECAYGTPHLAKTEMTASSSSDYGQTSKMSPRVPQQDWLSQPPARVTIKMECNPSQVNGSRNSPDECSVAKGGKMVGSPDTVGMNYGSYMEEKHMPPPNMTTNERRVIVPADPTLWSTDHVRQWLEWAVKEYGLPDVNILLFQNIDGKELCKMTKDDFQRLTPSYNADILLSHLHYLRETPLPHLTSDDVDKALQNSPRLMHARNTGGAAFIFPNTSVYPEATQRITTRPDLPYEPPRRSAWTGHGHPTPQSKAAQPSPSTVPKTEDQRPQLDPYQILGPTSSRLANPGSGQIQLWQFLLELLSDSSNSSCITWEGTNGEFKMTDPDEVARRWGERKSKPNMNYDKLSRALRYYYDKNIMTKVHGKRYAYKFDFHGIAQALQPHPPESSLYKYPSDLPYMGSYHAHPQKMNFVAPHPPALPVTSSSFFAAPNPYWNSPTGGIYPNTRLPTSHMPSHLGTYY
The note with it: protein: recombinant; tags: N-terminal GST; dsDNA, one strand shown. Put shortly:
as §1

A further test has as its target ELF1 (Homo sapiens, UniProt P32519 1-619). As to conditions: protein: recombinant; tags: N-terminal GST; dsDNA, one strand shown. Put shortly:
as §1

The target in another test is T5, EHF (Homo sapiens, UniProt Q9NZC4 1-300).
T5 sequence: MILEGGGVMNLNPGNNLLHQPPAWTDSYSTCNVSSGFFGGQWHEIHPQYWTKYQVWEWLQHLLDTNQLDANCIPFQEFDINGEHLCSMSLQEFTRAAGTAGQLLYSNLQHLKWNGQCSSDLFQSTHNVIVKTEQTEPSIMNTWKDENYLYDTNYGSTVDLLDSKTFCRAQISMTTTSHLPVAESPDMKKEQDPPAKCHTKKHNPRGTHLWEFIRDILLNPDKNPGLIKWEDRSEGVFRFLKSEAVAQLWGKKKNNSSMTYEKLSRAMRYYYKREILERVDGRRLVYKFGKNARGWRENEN
As to conditions: protein: recombinant; tags: N-terminal GST; dsDNA, one strand shown. Put shortly: as §1

A further test concerns the target SPI1 (Homo sapiens, UniProt P17947 1-270). As to conditions: protein: recombinant; tags: N-terminal GST; dsDNA, one strand shown. In a few lines: as §1
Another test concerns the target SPIB (Homo sapiens, UniProt Q01892 1-262). As to conditions: protein: recombinant; tags: N-terminal GST; dsDNA, one strand shown. Put shortly:
as §1

The next test has as its target T6, ELK3 (Homo sapiens, UniProt P41970 1-407).
T6 sequence: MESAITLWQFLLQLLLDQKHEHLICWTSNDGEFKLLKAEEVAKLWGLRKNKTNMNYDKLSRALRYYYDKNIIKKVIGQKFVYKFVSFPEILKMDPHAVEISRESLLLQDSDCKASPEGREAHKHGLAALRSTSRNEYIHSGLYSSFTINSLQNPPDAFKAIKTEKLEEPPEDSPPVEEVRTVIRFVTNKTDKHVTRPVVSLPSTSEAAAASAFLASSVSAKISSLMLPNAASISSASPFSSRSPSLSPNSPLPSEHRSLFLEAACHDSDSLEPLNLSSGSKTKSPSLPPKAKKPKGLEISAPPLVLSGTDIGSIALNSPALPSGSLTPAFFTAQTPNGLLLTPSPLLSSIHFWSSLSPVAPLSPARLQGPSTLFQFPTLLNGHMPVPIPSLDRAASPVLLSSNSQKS
As to conditions: protein: recombinant; tags: N-terminal GST; dsDNA, one strand shown. In a few lines:
as §1

The target in another test is T7, FEV (Homo sapiens, UniProt Q99581 1-238).
T7 sequence: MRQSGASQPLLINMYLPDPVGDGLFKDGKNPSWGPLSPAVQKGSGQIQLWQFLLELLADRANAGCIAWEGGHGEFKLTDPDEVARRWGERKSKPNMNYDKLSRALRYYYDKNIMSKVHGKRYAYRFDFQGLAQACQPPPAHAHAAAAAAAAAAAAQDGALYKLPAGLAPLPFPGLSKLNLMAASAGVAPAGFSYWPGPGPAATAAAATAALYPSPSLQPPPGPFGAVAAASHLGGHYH
As to conditions: protein: recombinant; tags: N-terminal GST; dsDNA, one strand shown. In a few lines:
as §1

The target of the next test is ETV5 (Homo sapiens, UniProt P41161 1-510). As to conditions: protein: recombinant; tags: N-terminal GST; dsDNA, one strand shown. Put shortly: as §1
A further test concerns the target HSF1 (Homo sapiens, UniProt Q00613 1-529). The note with it: protein: recombinant; tags: N-terminal GST; chain copies: 3; dsDNA, one strand shown. Put shortly: as §1
In the next test the target is T8, SPIC (Homo sapiens, UniProt Q8N5J4 1-248).
T8 sequence: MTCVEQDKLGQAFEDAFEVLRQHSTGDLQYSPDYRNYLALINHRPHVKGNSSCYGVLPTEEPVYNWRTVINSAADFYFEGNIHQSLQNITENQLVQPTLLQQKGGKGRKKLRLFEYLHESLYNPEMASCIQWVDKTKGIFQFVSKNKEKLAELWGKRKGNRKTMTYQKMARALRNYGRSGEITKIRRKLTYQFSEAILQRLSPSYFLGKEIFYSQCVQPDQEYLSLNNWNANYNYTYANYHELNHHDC
The note with it: protein: recombinant; tags: N-terminal GST; dsDNA, one strand shown. In a few lines:
as §1

Another test concerns the target ELF4 (Homo sapiens, UniProt Q99607 1-663). As to conditions: protein: recombinant; tags: N-terminal GST; dsDNA, one strand shown. In a few lines:
as §1

A further test concerns the target T9, ELK4 (Homo sapiens, UniProt P28324-2 1-405).
T9 sequence: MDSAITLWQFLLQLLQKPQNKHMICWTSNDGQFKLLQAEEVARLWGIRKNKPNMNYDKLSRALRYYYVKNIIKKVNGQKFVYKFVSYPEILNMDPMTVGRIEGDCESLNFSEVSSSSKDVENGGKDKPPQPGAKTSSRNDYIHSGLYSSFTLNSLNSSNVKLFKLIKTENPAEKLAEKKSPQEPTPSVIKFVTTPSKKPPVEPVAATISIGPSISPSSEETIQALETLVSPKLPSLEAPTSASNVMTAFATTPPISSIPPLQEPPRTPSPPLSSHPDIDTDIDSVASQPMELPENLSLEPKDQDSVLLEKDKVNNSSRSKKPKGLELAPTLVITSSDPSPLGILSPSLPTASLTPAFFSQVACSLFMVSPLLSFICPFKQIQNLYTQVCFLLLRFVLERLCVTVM
As to conditions: protein: recombinant; tags: N-terminal GST; dsDNA, one strand shown. Put shortly:
as §1

A further test deals with T10, ETV2 (Homo sapiens, UniProt O00321 1-342).
T10 sequence: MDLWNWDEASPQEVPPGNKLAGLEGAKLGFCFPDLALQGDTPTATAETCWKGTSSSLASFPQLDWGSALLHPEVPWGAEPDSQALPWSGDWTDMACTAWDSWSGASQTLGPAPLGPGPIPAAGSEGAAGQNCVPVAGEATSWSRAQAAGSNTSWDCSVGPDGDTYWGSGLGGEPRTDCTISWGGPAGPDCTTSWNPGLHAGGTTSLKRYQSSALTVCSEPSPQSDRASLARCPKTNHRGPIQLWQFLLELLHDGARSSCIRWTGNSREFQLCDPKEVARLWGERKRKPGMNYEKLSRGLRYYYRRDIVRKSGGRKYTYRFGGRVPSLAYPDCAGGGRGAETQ
As to conditions: protein: recombinant; tags: N-terminal GST; dsDNA, one strand shown. In a few lines: as §1

The next test addresses T11, ELF3 (Homo sapiens, UniProt P78545 1-371).
T11 sequence: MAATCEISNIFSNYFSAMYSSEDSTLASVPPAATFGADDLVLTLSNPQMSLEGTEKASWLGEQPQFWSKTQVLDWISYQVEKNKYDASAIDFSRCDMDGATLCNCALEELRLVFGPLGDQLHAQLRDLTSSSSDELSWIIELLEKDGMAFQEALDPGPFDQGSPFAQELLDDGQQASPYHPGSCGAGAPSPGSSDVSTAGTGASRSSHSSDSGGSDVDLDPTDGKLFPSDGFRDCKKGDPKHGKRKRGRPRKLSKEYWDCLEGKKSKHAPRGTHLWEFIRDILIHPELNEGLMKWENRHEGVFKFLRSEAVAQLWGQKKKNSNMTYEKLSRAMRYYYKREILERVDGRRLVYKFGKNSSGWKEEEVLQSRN
As to conditions: protein: recombinant; tags: N-terminal GST; dsDNA, one strand shown. In a few lines: as §1

For another test, the target named is ETV1 (Homo sapiens, UniProt P50549 1-477). As to conditions: protein: recombinant; tags: N-terminal GST; dsDNA, one strand shown. Put shortly:
as §1

Sequence of ETV1 (P50549 whole entry): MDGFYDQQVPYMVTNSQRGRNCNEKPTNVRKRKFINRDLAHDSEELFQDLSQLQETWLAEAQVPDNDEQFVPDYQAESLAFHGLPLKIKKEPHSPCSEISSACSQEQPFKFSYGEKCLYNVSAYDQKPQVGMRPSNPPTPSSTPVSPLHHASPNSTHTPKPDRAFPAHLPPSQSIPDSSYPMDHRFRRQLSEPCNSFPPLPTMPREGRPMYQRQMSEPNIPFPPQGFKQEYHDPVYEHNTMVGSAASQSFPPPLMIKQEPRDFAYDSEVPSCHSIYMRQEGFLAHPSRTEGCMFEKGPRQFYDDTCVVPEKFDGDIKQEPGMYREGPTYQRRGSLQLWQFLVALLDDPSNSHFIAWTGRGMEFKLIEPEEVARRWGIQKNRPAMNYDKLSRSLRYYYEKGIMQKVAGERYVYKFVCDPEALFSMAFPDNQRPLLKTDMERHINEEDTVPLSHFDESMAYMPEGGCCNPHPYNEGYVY
Sequence of ELF1 (P32519 whole entry): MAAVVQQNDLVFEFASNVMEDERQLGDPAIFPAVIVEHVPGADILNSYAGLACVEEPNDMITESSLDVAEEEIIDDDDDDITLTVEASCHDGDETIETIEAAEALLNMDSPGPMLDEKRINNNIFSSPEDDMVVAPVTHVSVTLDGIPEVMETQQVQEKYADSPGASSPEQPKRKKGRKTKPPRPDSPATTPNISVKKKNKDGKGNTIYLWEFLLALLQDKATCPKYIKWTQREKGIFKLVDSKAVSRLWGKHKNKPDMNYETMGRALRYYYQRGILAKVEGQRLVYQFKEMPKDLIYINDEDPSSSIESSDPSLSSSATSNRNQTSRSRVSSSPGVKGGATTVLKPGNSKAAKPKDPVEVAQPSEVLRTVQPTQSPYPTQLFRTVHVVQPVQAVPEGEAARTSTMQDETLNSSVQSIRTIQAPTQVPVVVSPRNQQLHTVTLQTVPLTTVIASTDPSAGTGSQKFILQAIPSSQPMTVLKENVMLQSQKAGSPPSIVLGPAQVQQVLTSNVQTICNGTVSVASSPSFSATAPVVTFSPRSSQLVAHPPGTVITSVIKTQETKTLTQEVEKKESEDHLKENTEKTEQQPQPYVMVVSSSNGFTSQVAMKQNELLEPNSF
Sequence of ELF4 (Q99607 whole entry): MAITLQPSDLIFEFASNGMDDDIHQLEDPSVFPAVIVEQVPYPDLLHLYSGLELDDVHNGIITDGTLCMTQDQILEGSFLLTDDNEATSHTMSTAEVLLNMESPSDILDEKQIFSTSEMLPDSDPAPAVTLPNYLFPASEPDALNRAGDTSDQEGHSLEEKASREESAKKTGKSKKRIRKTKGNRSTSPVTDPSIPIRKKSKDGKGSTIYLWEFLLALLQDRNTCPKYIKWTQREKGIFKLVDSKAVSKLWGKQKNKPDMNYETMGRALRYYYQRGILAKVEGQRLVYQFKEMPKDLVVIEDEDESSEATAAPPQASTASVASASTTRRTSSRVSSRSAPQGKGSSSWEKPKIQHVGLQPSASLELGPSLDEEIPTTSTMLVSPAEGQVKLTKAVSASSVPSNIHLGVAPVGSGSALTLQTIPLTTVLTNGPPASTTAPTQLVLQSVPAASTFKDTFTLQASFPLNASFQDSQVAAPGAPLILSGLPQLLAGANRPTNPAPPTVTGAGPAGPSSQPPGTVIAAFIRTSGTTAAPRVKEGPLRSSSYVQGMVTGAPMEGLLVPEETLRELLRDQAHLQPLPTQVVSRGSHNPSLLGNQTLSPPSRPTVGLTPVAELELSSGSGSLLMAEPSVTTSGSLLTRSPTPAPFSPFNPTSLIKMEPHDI
Sequence of SPIB (Q01892 whole entry): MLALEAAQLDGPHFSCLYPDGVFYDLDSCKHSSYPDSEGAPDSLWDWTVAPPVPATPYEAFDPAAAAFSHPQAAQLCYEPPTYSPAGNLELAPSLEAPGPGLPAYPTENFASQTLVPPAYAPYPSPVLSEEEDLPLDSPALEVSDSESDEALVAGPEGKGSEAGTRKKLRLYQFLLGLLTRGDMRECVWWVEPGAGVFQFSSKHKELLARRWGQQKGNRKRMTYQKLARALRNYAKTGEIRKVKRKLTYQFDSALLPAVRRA
Sequence of ETV5 (P41161 whole entry): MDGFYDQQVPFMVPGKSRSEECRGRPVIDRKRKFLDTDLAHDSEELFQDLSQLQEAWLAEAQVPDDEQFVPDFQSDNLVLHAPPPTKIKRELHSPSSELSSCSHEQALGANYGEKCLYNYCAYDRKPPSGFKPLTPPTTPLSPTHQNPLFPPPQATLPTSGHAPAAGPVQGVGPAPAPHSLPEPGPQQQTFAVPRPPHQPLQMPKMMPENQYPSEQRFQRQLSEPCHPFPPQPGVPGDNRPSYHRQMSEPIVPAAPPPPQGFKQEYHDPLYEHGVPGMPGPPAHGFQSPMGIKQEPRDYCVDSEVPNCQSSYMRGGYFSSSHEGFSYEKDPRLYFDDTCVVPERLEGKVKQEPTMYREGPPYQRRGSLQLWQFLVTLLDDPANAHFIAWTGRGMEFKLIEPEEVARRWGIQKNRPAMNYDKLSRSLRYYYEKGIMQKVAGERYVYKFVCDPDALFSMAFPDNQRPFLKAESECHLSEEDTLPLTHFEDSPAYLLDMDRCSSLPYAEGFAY
Sequence of HSF1 (Q00613 whole entry): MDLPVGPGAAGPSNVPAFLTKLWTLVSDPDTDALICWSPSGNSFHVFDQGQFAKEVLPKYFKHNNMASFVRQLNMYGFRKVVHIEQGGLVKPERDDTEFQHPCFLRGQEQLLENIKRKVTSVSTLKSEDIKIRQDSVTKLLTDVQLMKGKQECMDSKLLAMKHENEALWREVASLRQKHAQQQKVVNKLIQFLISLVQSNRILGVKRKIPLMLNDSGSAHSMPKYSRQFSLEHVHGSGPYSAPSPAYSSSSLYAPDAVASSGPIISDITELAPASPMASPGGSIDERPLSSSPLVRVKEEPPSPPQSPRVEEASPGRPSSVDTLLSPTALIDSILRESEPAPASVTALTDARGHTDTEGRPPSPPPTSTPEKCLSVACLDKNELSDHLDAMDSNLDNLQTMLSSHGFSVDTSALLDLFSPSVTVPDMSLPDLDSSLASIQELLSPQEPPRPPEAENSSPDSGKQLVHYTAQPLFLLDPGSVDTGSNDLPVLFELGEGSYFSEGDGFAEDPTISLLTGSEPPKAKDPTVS

On to ACATAC, for which the binding signal was 1.18 fold enrichment (6-mer frequency, TF over GST control) with FLI1; 1.14 fold enrichment (6-mer frequency, TF over GST control) in the test with ELK1; 1.19 fold enrichment (6-mer frequency, TF over GST control) in the test with GABPA; 1.19 fold enrichment (6-mer frequency, TF over GST control) with ERG; 1.17 fold enrichment (6-mer frequency, TF over GST control) with ELF1; 1.14 fold enrichment (6-mer frequency, TF over GST control) with EHF. Also, the binding signal was 1.16 fold enrichment (6-mer frequency, TF over GST control) with SPI1; 1.09 fold enrichment (6-mer frequency, TF over GST control) in the test with SPIB; 1.17 fold enrichment (6-mer frequency, TF over GST control) with ELK3; 1.13 fold enrichment (6-mer frequency, TF over GST control) in the test with FEV; 1.17 fold enrichment (6-mer frequency, TF over GST control) in the test with ETV5; 1.07 fold enrichment (6-mer frequency, TF over GST control) with HSF1. The binding signal with SPIC was 1.11 fold enrichment (6-mer frequency, TF over GST control); in the test with ELF4 it was 1.21 fold enrichment (6-mer frequency, TF over GST control); in the test with ELK4, 1.01 fold enrichment (6-mer frequency, TF over GST control); in the test with ETV2, 1.32 fold enrichment (6-mer frequency, TF over GST control); with ELF3 it was 1.25 fold enrichment (6-mer frequency, TF over GST control); in the test with ETV1, 1.15 fold enrichment (6-mer frequency, TF over GST control).
